HT1080 IDH1KD tx: kills HT-1080 cells with IDH1 knockdown; HT-1080 IDH1 knockdown viability, ATP luminescence, 48 h; Potency, µM (titrated, usually from 46.1 µM), inactives show top-dose activity, negative = toxicity, actives largely listed as cytotoxic; 360,000 tested, 2% active;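 note: 0% = DMSO wells and -100% = cell-free medium wells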
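Using the IDH1-knockdown HT-1080 line run in the same batch and compound series as the NT line, viability after 48 h at 37 °C was determined by CellTiter-Glo luminescence and expressed as % activity.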
HT1080-NT tox: kills 2HG-producing HT-1080-NT fibrosarcoma cells. HT-1080-NT fibrosarcoma viability, CellTiter-Glo ATP luminescence, 48 h. Potency, µM (series often up to 46.1 µM), for inactives: at the highest dose activity, negative = less viability, actives largely listed as cytotoxic. 360,000 tested, 1.6% active;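 note: NT is the 2HG producing partner of a matched IDH1 knockdown line; 0% = DMSO-treated cells and -100% = media-only wells without cells; nearly all actives have a fitted effect of over 55% in size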
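Luminescent CellTiter-Glo readout after 48 hours of compound exposure at 37 degrees C defined viability of HT-1080-NT cells. Activity was normalized to DMSO wells and cell-free media wells; concentration-response curves were fitted and assigned curve classes.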
KB-V1 cytotox: kills drug-selected multidrug resistant KB-V1 cells. KB-V1 MDR cells viability, CellTiter-Glo, 72 h. Potency, µM (series often up to 46.1 µM), actives largely listed as cytotoxic. 400,000 tested, 3.4% active. AID 1347076; note: nearly all actives have a fitted effect of over 60% in size
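Compound-treated KB-V1 multidrug-resistant cells, 72 h, 37 degrees C; viability by CellTiter-Glo. Fitted qHTS curves give the values.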
KB-3-1 cytotox: KB-3-1 parental cell cytotoxicity; KB-3-1 viability, CellTiter-Glo ATP luminescence, 72 h; Potency, µM (highest dose often 46.1 µM), usual class: cytotoxic; 400,000 tested, 1.4% active; note: nearly all actives have a fitted effect of over 60% in size
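Screening of KB-3-1 cells (DMEM, 10% FBS, phenol-red free) ran from lowest to highest compound concentration; after 72 h at 37 °C viability was read luminescently and curves fitted.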
The depositor's hits bear a star; i = inactive; ? = inconclusive; . = not tested or not shown. Shown are actives, neighbours in structure and some others; about 5.7% of the full set was active somewhere. Calls come from the whole dose curve; as a rule, active = well fitted curve in the direction sought with a large enough effect; inconclusive = small, poorly fitted or top-dose-only effect, or another doubt; inactive = no such curve, though single readings can be large; an effect the other way counts as inactive or inconclusive. Unless noted, % is set by controls: 0 for no effect and ±100 for the full control effect; potency is the fitted concentration of half-maximal effect.

SMILES | HT1080 IDH1KD tx | HT1080-NT tox | KB-V1 cytotox | KB-3-1 cytotox
COc1cccc(CNC(=O)c2cc(=O)[nH]c3ccc(S(=O)(=O)N4CCCC4)cc23)c1 | . | . | i | i
CCc1ccc(NC(=O)CSc2nccn2C2CCCC2)cc1 | . | . | i | i
COc1ccc(OC)c(CCNC(=O)C(C)n2nc(C)c3c(C)n(-c4ccc(C)cc4)nc3c2=O)c1 (configuration not stated) | 20.6µM* | -16.6% | i | ?
Cc1ccc(CCNC(=O)c2cc3sccc3n2Cc2ccc(C)cc2)cc1 | . | . | i | i
c1ccc(COc2cccc(-c3cc4nc(NCc5ccc6c(c5)OCO6)ccn4n3)c2)cc1 | -23.9% | -15.5% | i | ?
COc1ccc(CNC(=O)c2ccc3ccccc3n2)cc1OC | -10.3% | ? | 7.31µM* | ?
COc1ccc(OC)c(NC(=O)c2cccc(Cn3cc(Br)c([N+](=O)[O-])n3)c2)c1 | -7.7% | -6.1% | 4.61µM* | ?
COc1ccc2[nH]c3c(C)c4ccncc4c(C)c3c2c1 | 18.4µM* | 23.1µM* | 8.2µM* | 18.4µM*
COc1ccc(-c2nnc(NC(=O)c3ccc(S(=O)(=O)N4COCC4(C)C)cc3)o2)cc1 | 8.2µM* | ? | ? | ?
Fc1ccc(CSc2ncnc3scc(-c4ccccc4)c23)cc1 | -1.8% | 2.1% | 14.6µM* | i
COc1cccc(C(C(=O)NCc2ccccc2)N2CCN(C(=O)C3CCCO3)CC2)c1OC (configuration not stated) | 17.3% | -1.8% | i | i
CCc1cccc2c(C(=O)CCl)c[nH]c12 | 14.6µM* | ? | i | i
CN(C)C(=O)/C(C#N)=C\c1cc(Br)c(Sc2ccc(Cl)cc2)o1 | 5.4% | -17.6% | 16.4µM* | i
Cc1ccc(NC(=O)Cn2c(=O)n(Cc3nc(-c4ccccc4)no3)c(=O)c3ccccc32)c(C)c1 | . | . | i | i
CC1CCN(S(=O)(=O)c2ccc3c(c2)oc(=O)n3CC(=O)N2CCCCC2)CC1 | . | . | i | i
CCOC(=O)N1CCC(Nc2nc3ccccc3nc2NS(=O)(=O)c2ccc(Cl)cc2)CC1 | -7.4% | -19.0% | 14.6µM* | ?
O=C(c1ccc2c(c1)N(Cc1ccc(F)cc1)C(=O)c1ccccc1S2(=O)=O)N1CCCCCC1 | . | . | i | i
NC(=O)COc1ccccc1C(=O)Nc1ccccc1 | . | . | i | i
CCOc1ccccc1N(C)C(=O)Cn1cnc2sc(C)c(S(=O)(=O)N3CCC(C)CC3)c2c1=O | . | . | i | i
COc1ccc(Cn2nnnc2C(c2ccccn2)N2CCN(c3cc(Cl)ccc3C)CC2)cc1 (configuration not stated) | -19.2% | -21.1% | 13µM* | ?
COc1ccccc1N1C(N)=NC(N)=NC1(C)C | -6.8% | 0.7% | i | i
CC(C)CCNC(=O)C1CCN(C(=O)c2cc3sccc3n2Cc2ccc(Cl)cc2)CC1 | . | . | i | i
COc1ccc(NC(=O)CSCC(=O)N(C)Cc2ccc(Cl)c(Cl)c2)cc1 | -16.4% | -9.4% | i | i
Cc1ccc(Cc2nc3ccccc3nc2SCC(=O)NCc2ccccc2Cl)cc1 | . | . | i | i
Cc1cccc(N2CCN(C(c3cccs3)c3nnnn3C(C)(C)C)CC2)c1C (configuration not stated) | -25.6% | 11.3% | ? | i
SMILES | HT1080 IDH1KD tx | HT1080-NT tox | KB-V1 cytotox | KB-3-1 cytotox
COc1cc(OC)c(Nc2ncnc3onc(-c4cccc(Cl)c4)c23)cc1Cl | . | . | i | i
COc1ccc(C)cc1NC(=O)c1nnn(-c2c(C)cccc2C)c1C | . | . | i | i
COc1ccc(C)cc1NC(=O)c1ccc(CN2CCN(c3ccccc3)CC2)cc1 | 6.9% | 1.1% | 18.4µM* | ?
O=C(CSC1=N/C(=C/c2ccc(Cl)c(Cl)c2)C(=O)N1c1ccccc1F)NC1CC1 | -8.0% | 0.0% | 14.6µM* | i
C=C1[C@@H](O)[C@H](Cc2ccccc2)N(Cc2ccccc2Br)S1(=O)=O | 23.1µM* | ? | ? | ?
COc1ccc(-c2noc(-c3cccs3)n2)cc1OC | -2.6% | -4.6% | ? | ?
Clc1ccc(SCCOCCN2CCc3ccccc3C2)cc1 | ? | 23.1µM* | i | i
CCN(CC)S(=O)(=O)c1cc([N+](=O)[O-])ccc1NNC(=O)Nc1ccc(Cl)c(Cl)c1 | 4.11µM* | 5.8µM* | ? | 5.8µM*
Cc1ccc2c(c1)N(C(=O)Nc1cccc3c1CCCC3)CCO2 | . | . | i | i
CCOc1cccc2cc(C(=O)N3CCN(C/C=C/c4ccccc4)CC3)c(=O)oc12 | ? | -4.2% | 8.2µM* | i
CC(=O)N1NC(=Nc2ccccc2)SC1(C)C | -10.5% | 0.0% | 18.4µM* | i
CC(=O)OC[C@H]1O[C@@H](n2ncc(=O)[nH]c2=O)[C@H](OC(C)=O)[C@@H]1OC(C)=O | ? | -7.9% | 8.2µM* | 3.26µM*
O=C1CC(c2ccccc2)CC(O)=C1C=NC1CCCCC1 (configuration not stated) | ? | -14.7% | 6.51µM* | i
COc1ccc(NC(=O)CSc2nc3sc(C)cc3c(=O)n2C)c(OC)c1 | -12.6% | ? | 8.2µM* | i
O=C(N/N=C/c1ccc(Cl)cc1Cl)c1ccncc1 | -1.1% | 1.7% | i | i
C/C(=N\Nc1ncc(Cl)cc1Cl)c1ccccn1 | 0.231µM* | ? | ? | ?
O=C(N/N=C/c1ccc(Br)cc1)c1ccccc1-n1cccc1 | 11.2µM* | ? | 14.6µM* | ?
COc1ccc(OC)c(C2=NOC(C(=O)NCc3cccs3)C2)c1 (configuration not stated) | ? | -29.7% | ? | 20.6µM*
Cc1cccc(N2CCN(C3(c4ccccc4)C(=O)c4ccccc4C3=O)CC2)c1C | . | . | i | i
COCCn1c(SCC(=O)Nc2nc(C)c(Cl)cc2Cl)nc2ccccc21 | -7.7% | -21.5% | ? | i
Oc1ccccc1C1=NN(c2ccccc2)C(c2ccc(F)cc2)C1 (configuration not stated) | -5.7% | -8.7% | i | i
COc1ccc(NC(=O)CC2C(=O)N(c3cccc(OC)c3)C(=O)N2C2CCCCC2)cc1 (configuration not stated) | 4.9% | 7.9% | 16.4µM* | i
Cc1nnc2c(N3CCN(c4ccccc4F)CC3)nc3ccccc3n12 | . | . | i | i
CC(Sc1nnc(CN2CCCC2)n1Cc1ccccc1)C(=O)Nc1ccc(F)c(F)c1F (configuration not stated) | -2.5% | -1.7% | 1.03µM* | i
CC1=NN(c2nc3ccccc3[nH]2)C(=O)/C1=C/N(C)C | 2.91µM* | 20.6µM* | ? | 5.8µM*
Cc1cccc(N2C(=O)CSC23C(=O)N(CC(=O)NCc2ccccc2Cl)c2ccccc23)c1 (configuration not stated) | . | . | i | i
Nc1[nH]n2c(=O)c3c(nc2c1N=Nc1ccccc1)CCCC3 | -22.9% | -13.3% | 13µM* | 11.6µM*
COc1ccc(-c2[nH]ncc2-c2ccc(Cl)cc2)c(O)c1 | ? | ? | i | i
CC(C)C[C@H](N)c1cn([C@@H](CCCCN)C(=O)N2CCNCC2)nn1 | 1.16µM* | 1.64µM* | ? | ?
CCOC(=O)c1[nH]c(C)c(C(=O)N2CCN(c3ccc(F)cc3)CC2)c1C | -28.2% | -12.3% | ? | i
